From PubChem BioAssay AID1159580 (chemical genetic matrix, 2015)
Several values for one entry are separate records, joined by “and”; a condition that tells them apart may be missing. Equal entries are not always repeated. The whole screen tested about 5,500 compounds, of which about 2,000 (36%) were called active. Not shown: some 18% with an inconclusive outcome. No stated cut-off is given here; in the data, active means normalized growth mostly below about 0.91 (no sharp cut-off); inconclusive means no clear call, values can overlap the other calls; inactive means mostly above about 0.92. Some of the results follow.

Assay: chemical genetic growth profiling, strain panel (AID 1159580);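 further: tested at 20 µM; growth read once vehicle control cultures reached saturation at 30 °C; 1 = growth at the plate median or of vehicle wells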
Details: S. cerevisiae deletion strains, growth OD

Measured: normalized growth

C=CCC1(C(C)CCC)C(=O)N=C(S)NC1=O (stereo unspecified)
inactive: locus YAL013W, strain DEP1, stronger effect = lower value 0.989 | locus YAL021C, strain ccr4, stronger effect = lower value 0.989 | locus YAL026C, strain drs2, stronger effect = lower value 1 | locus YAL030W, strain snc1, stronger effect = lower value 0.984 | locus YBL061C, strain skt5, stronger effect = lower value 0.975 | locus YBR009C, strain hhf1, stronger effect = lower value 1.01 | locus YBR021W, strain FUR4, stronger effect = lower value 0.982 | locus YBR023C, strain chs3, stronger effect = lower value 0.986 | locus YBR171W, strain sec66, stronger effect = lower value 0.949 | locus YBR229C, strain ROT2, stronger effect = lower value 0.994 | locus YBR231C, strain swc5, stronger effect = lower value 0.976 | locus YBR279W, strain paf1, stronger effect = lower value 0.998 | locus YCL011C, strain gbp2, stronger effect = lower value 0.974 | locus YCL016C, strain dcc1, stronger effect = lower value 1 | locus YCL029C, strain bik1, stronger effect = lower value 0.981 | locus YCL061C, strain MRC1, stronger effect = lower value 0.982 | locus YCL069W, strain vba3, stronger effect = lower value 0.99 | locus YCR088W, strain abp1, stronger effect = lower value 0.967 | locus YDL005C, strain med2, stronger effect = lower value 0.937 | locus YDL035C, strain GPR1, stronger effect = lower value 0.985 | locus YDL040C, strain nat1, stronger effect = lower value 0.973 | locus YDL074C, strain BRE1, stronger effect = lower value 1.06 | locus YDL101C, strain DUN1, stronger effect = lower value 0.979 | locus YDL134C, strain PPH21, stronger effect = lower value 0.997 | locus YDL185W, strain tfp1, stronger effect = lower value 0.958 | locus YDL192W, strain arf1, stronger effect = lower value 0.976 | locus YDR001C, strain nth1, stronger effect = lower value 0.949 | locus YDR069C, strain doa4, stronger effect = lower value 0.949 | locus YDR101C, strain arx1, stronger effect = lower value 0.988 | locus YDR137W, strain rgp1, stronger effect = lower value 0.919 | locus YDR150W, strain NUM1, stronger effect = lower value 0.994 | locus YDR159W, strain sac3, stronger effect = lower value 0.952 | locus YDR162C, strain NBP2, stronger effect = lower value 1.01 | locus YDR195W, strain ref2 0.885 | locus YDR297W, strain sur2, stronger effect = lower value 0.983 | locus YDR318W, strain mcm21, stronger effect = lower value 0.986 | locus YDR334W, strain swr1, stronger effect = lower value 0.938 | locus YDR335W, strain msn5, stronger effect = lower value 0.964 | locus YDR388W, stronger effect = lower value 0.986 | locus YDR392W, strain spt3, stronger effect = lower value 1.01 | locus YDR502C, strain sam2, stronger effect = lower value 1 | locus YEL003W, strain gim4, stronger effect = lower value 0.979 | locus YEL037C, strain rad23, stronger effect = lower value 0.974 | locus YEL061C, strain CIN8 (second series), stronger effect = lower value 0.968 | locus YEL061C, strain CIN8, stronger effect = lower value 0.988 | locus YER015W, strain faa2, stronger effect = lower value 0.957 | locus YER016W, strain bim1, stronger effect = lower value 0.987 | locus YER110C, stronger effect = lower value 0.981 | locus YER111C, strain swi4, stronger effect = lower value 0.989 | locus YER155C, strain BEM2 (second series), stronger effect = lower value 0.928 | locus YER155C, strain BEM2, stronger effect = lower value 0.988 | locus YER167W, strain BCK2, stronger effect = lower value 0.961 | locus YFR010W, strain ubp6, stronger effect = lower value 0.952 | locus YGL078C, strain dbp3, stronger effect = lower value 0.986 | locus YGL086W, strain mad1, stronger effect = lower value 0.975 | locus YGL167C, strain pmr1, stronger effect = lower value 0.962 | locus YGL173C, strain kem1, stronger effect = lower value 0.999 | locus YGL227W, strain vid30, stronger effect = lower value 0.954 | locus YGL240W, strain doc1, stronger effect = lower value 0.944 | locus YGL248W, strain PDE1, stronger effect = lower value 1 | locus YGL253W, strain hxk2, stronger effect = lower value 0.969 | locus YGR078C, strain PAC10, stronger effect = lower value 1.02 | locus YGR135W, strain pre9, stronger effect = lower value 1.02 | locus YGR229C, strain SMI1, stronger effect = lower value 1.02 | locus YGR252W, strain gcn5, stronger effect = lower value 1.03 | locus YHR013C, strain ard1, stronger effect = lower value 0.964 | locus YHR027C, strain rpn1, stronger effect = lower value 0.977 | locus YHR030C, strain SLT2, stronger effect = lower value 0.976 and 0.982 | locus YHR079C, strain IRE1 (second series), stronger effect = lower value 0.987 | locus YHR079C, strain IRE1, stronger effect = lower value 0.979 | locus YHR094C, strain hxt1, stronger effect = lower value 0.968 | locus YHR129C, strain ARP1, stronger effect = lower value 1 | locus YHR142W, strain chs7, stronger effect = lower value 0.996 | locus YHR200W, strain rpn10, stronger effect = lower value 0.965 | locus YIL066C, strain RNR3, stronger effect = lower value 0.999 | locus YIL073C, strain SPO22, stronger effect = lower value 0.934 | locus YIL125W, strain kgd1, stronger effect = lower value 0.982 | locus YIR030C, strain dcg1, stronger effect = lower value 0.978 | locus YJL092W, strain hpr5, stronger effect = lower value 0.985 | locus YJL095W, strain BCK1 (second series), stronger effect = lower value 0.975 | locus YJL095W, strain BCK1, stronger effect = lower value 1.07 and 0.994 | locus YJL115W, strain asf1, stronger effect = lower value 0.952 | locus YJL129C, strain trk1, stronger effect = lower value 0.928 | locus YJL134W, strain LCB3, stronger effect = lower value 0.979 | locus YJL154C, strain vps35, stronger effect = lower value 0.965 | locus YJL164C, strain tpk1, stronger effect = lower value 1.01 | locus YJL166W, strain qcr8, stronger effect = lower value 0.969 | locus YJL168C, strain set2, stronger effect = lower value 0.983 | locus YJL187C, strain SWE1 (second series), stronger effect = lower value 1.01 | locus YJR043C, strain POL32, stronger effect = lower value 0.978 | locus YJR066W, strain TOR1, stronger effect = lower value 0.959
